Bioassay records as filed in PubChem BioAssay.
Compounds with a hit are over-represented: about 11% of the library has one in this group of screens.
VP16 counter: Gal4-VP16 reporter inhibition counter-screen; Drosophila S2 Gal4-VP16 UAS-luciferase, luminescence, 20 h; Potency, µM (doses to about 53.6 µM), for inactives: at the top dose activity, negative = inhibition, usual class: inhibitors; 3.5% of 310,000 active; AID 2546;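 note: Gal4-VP16 expression switched on by copper sulfate through the metallothionein promoter; potency is the fitted concentration of half-maximal effect; % is set by controls: 0 for no effect and ±100 for the full control effect; nearly all actives have a fitted effect of over 50% in size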
MCF10A rerep: DNA re-replication induction in MCF 10a cells; 2.9% of 350,000 active; MCF 10A DNA re-replication, Hoechst nuclear intensity, 48 h; AID 624296; Potency, µM (highest dose often 46.1 µM), inactives show at the top dose activity, positive = re-replication, usual class: activators; note: potency is the fitted concentration of half-maximal effect; % of control where 0% means no effect; nearly all actives have a fitted effect of over 50% in size
SW480 rerep: DNA re-replication induction in SW480 cells. SW480 DNA re-replication, Hoechst DNA content imaging, 48 h. Potency, µM (titrated, usually from 46.1 µM), inactives show top-dose re-replication activation, actives largely listed as activators. AID 624297. 1.8% of 340,000 active; note: potency is the fitted concentration of half-maximal effect; % of control where 0% means no effect; nearly all actives have a fitted effect of over 55% in size
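Image-based DNA-content assay: after two days of treatment, nuclei were labelled with the DNA dye Hoechst and imaged, and hits were compounds raising the count of nuclei showing high fluorescence intensity.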
IL1B secr inh: inflammasome signaling inhibition, IL-1 beta readout; THP-1 LPS/ATP IL-1B secretion, AlphaLISA, 16 h; hits give low values; 4.7% of 360,000 active; AID 743279; activity change, % at 57.5 µM; in the data active = activity change below about -50%; inconclusive = mostly about -30% to -49%; note: % is set by controls: 0 for no effect and ±100 for the full control effect
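THP-1 cells pretreated 1 hr with compounds (up to 57.5 uM final), then stimulated with LPS (250 ng/mL final) plus ATP (1.25 mM final); secreted IL-1B measured by AlphaLISA after 16 hr, decreased signal indicating inhibition.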
RORgamma inh: inhibitors of mouse ROR gamma transcriptional activity. P51450. Drosophila S2 Gal4-RORgamma UAS-luciferase reporter, 20 h. Potency, µM (series often up to 53.6 µM), for inactives: top-dose activity change, negative = inhibition, usual class: inhibitors. 5.4% of 310,000 active; note: potency is the fitted concentration of half-maximal effect; % is set by controls: 0 for no effect and ±100 for the full control effect; nearly all actives have a fitted effect of over 60% in size
Target sequence (P51450 whole entry, looked up, the tested form may be a part): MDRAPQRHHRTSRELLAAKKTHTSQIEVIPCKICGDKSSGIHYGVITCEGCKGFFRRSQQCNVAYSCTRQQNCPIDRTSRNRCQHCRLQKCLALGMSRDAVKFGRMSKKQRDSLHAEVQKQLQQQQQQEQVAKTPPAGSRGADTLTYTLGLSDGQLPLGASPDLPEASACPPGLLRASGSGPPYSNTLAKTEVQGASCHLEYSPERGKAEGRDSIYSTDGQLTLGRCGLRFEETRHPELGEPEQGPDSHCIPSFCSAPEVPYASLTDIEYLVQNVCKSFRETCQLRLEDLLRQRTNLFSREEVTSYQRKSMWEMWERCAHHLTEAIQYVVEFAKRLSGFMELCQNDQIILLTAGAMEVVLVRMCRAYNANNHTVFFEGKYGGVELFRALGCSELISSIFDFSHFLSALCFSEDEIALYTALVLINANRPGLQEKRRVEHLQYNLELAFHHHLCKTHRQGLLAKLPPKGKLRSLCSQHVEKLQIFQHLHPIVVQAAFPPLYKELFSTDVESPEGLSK
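Stable Schneider cell line, Gal4 DNA-binding domain fused to ROR gamma, UAS-luciferase. Cmpd 1 hr RT → CuSO4 700 uM final → 20 hr RT → luciferase reagent 10 min → luminescence.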
* marks the source's active call; other numbers are inactive results; ? = inconclusive; nt = no result given; [ ] = dose if it differs, or a comment. Unless noted, calls come from the whole dose curve; as a rule, active = well fitted curve in the direction sought with a large enough effect; inconclusive = small, poorly fitted or top-dose-only effect, or another doubt; inactive = no such curve, though single readings can be large; an effect the other way counts as inactive or inconclusive.

SMILES	VP16 counter	MCF10A rerep	SW480 rerep	IL1B secr inh	RORgamma inh
COc1ccccc1-c1nc(-c2cccc(C)c2)no1	22.4µM*	17.6%	0.2%	0.0	?
COC(=O)C[C@@H]1CC[C@H](NS(=O)(=O)c2cccc(F)c2)[C@@H](CO)O1	nt	nt	nt	-0.7	nt
CCN(C(=O)/C=C/c1ccccc1)C1CCCCC1	-0.7%	?	-0.7%	?	13.6%
COCCn1c(-c2cccs2)nc2nc3ccccc3nc21	0.6%	?	7.31µM*	24.7	-28.7%
COc1ccc(C(=O)N2N=C(c3cccc(OC)c3)CC2(O)C(F)(F)F)cc1 (stereo unspecified)	-67.9%	?	-42.4%	?	11.2µM*
CCN1C/C(=C/c2cccc([N+](=O)[O-])c2)C(=O)/C(=C/c2cccc([N+](=O)[O-])c2)C1	3.55µM*	0.82µM*	3.66µM*	-106.5*	3.98µM*
C[C@H]1[C@H]2CC[C@H]3C4CC=C5C[C@@H](N(C)C)CC[C@]5(C)C4CC[C@]23CN1C (stereo partly specified)	-14.6%	nt	nt	nt	18.2%
Nc1cccc(-c2nc3ccc(C(=O)c4ccccc4)cc3[nH]2)c1	-18.9%	?	18.4µM*	48.9	-21.6%
Cc1cc(C)cc(CC(=O)N2CCC2(C)C(=O)NS(=O)(=O)c2cc(C)ccc2F)c1 (stereo unspecified)	nt	nt	nt	2.4	nt
COc1ccccc1/C(O)=C(\C#N)c1nc2ccccc2[nH]1	-7.0%	0.0%	-4.8%	20.4	1.41µM*
CC(C)COc1ccc(C(=O)NNC(=O)c2ccc(=O)[nH]c2)cc1	nt	-1.3%	5.5%	30.3	nt
CCN1CCCC1CN(Cc1cc2ccc(C)cc2[nH]c1=O)C(=S)Nc1ccc(F)cc1 (stereo unspecified)	-6.4%	6.51µM*	-5.0%	0.0	-6.7%
COc1ccc(CCN2CCC[C@H](CN3CCc4cc(OC)c(OC)cc4CC3=O)C2)cc1OC	5.3%	nt	nt	nt	17.2%
Cc1ccc(CN(Cc2ccccc2)C(=S)Nc2ccccc2C)o1	?	?	26.1%	-18.5	7.08µM*
Cc1ccc(NCc2n[nH]c(=S)n2-c2ccccc2)c(C)c1	?	15.8%	0.5%	16.5	1.78µM*
O=C1NC(=S)NC(=O)C1=Cc1ccccc1C(=O)O	nt	0.5%	1.7%	-3.8	nt
COC(=O)c1ccc(Oc2cc(C)nc(-n3nc(C)cc3C)n2)cc1	3.16µM*	2.06µM*	0.82µM*	48.1	0.282µM*
Cc1ccccc1N=C1SC(CC(=O)Nc2ccc3ccccc3c2)C(=O)N1Cc1ccccn1 (stereo unspecified)	?	18.7%	?	?	-9.8%
CCc1ccc(/C=C/c2c([N+](=O)[O-])c(=O)n(C)c(=O)n2C)cc1	0.4%	13µM*	?	-98.4*	?
COc1ccc(C(C)(O)c2nc(-c3cccs3)cs2)cc1 (stereo unspecified)	nt	nt	nt	0.0	nt
OCc1nc2ccccc2n1CCCCOc1ccccc1	nt	-1.1%	-2.4%	-11.7	nt
O=C(CC(C(=O)O)c1ccc(Cl)cc1)c1ccc(Br)cc1 (stereo unspecified)	-2.2%	-14.2%	-0.4%	20.4	11.2%
C[C@H](NC(=O)c1nc[nH]c1C(=O)NCCCCCNC(=O)OC(C)(C)C)C(=O)OCc1ccccc1	?	-4.5%	-9.0%	75.5	?
O=C(Nc1ccc(Cl)cc1)N1CCCN(Cc2ccc(F)cc2)C1	-4.0%	20.6µM*	?	?	-24.4%
CCCCNC(=S)N1CCN(C(c2ccccc2)c2ccccc2)CC1	?	?	4.2%	11.6	3.16µM*
O=C(O)c1ccc(NC2=C/C(=N/S(=O)(=O)c3cccs3)c3ccccc3C2=O)cc1	nt	nt	nt	-94.1*	nt
CCN(C[C@H]1N[C@@](Cc2ccccc2)(C(=O)OC)[C@H]2C(=O)N(C)C(=O)[C@@H]12)C(=O)Nc1ccc(C(F)(F)F)cc1	nt	-4.2%	-16.9%	-1.2	nt
Cc1nc(NC(=O)c2ccc(-c3cc4ccccc4oc3=O)cc2)ccc1Br	3.1%	-2.3%	0.8%	4.2	27.8%
CCc1c(C)nc2ccc(Br)cc2c1SCCC#N	-8.6%	?	2.2%	-182.9*	14.2%
